# CFTR F508del cor: CFTR F508del correction in bronchial cells | AID 720511 | actives 0.36% (n = 350,000) | CFBE cells, YFP halide quenching; stimulated with forskolin plus potentiator P3; % fluorescence drop versus neutral controls | activity (quench increase), % at 7.58 µM;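 active = mean added fluorescence quench of at least 8% versus neutral control, with both replicates also reaching 8%; inconclusive = only one of the mean or replicate conditions met; inactive = mean below 8% and not both replicates reaching 8%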;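 note: cells transiently co-express mutant CFTR-F508del with the halide-sensitive YFP; corrector assay measuring rescue of mutant channel to the surface after 24 h compound exposure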
# EWS-Fli inh: EWS/Fli transcriptional activity inhibition; A673 NR0B1-luciferase reporter, viability-normalised; inhibition, % at 12.6 µM; actives 0.67% (n = 350,000); AID 651661;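 active = mean inhibition of at least 50% after viability correction, with every replicate also passing that limit; inconclusive = mean reaches 50% but only one of two replicates passes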;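 note: firefly luciferase signal divided by Alamar Blue viability fluorescence both relative to DMSO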
# LGR2 antag: inhibitors of bursicon-induced Drosophila LGR2 receptor cAMP signaling; HEK293 LGR2, CRE-luciferase, bursicon-stimulated, 4 h; inhibition, % at 9.99 µM; actives 0.35% (n = 380,000); AID 720647;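 active = drop in luminescence signal, shown as inhibition above about 50% in the replicate tests, limit read from the data, passing the limit was not always enough; inconclusive = probably only some replicates passing the limit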;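 note: agonist challenge used bursicon conditioned medium at about half maximal strength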
# PAX8 reporter: lowers PAX8-driven luciferase in RMG-I cells; RMG-I TPO-luciferase reporter, SteadyGlo, 24 h; inhibition, % at 12.6 µM; actives 1.2% (n = 360,000); AID 652154;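 active = mean replicate inhibition at least 60% with every replicate also reaching 60%; inconclusive = only one of the two criteria is met; inactive = mean below 60% and not all replicates reaching 60%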;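 note: luciferase light reporting Pax8 driven TPO promoter activity; plate controls were median of neutral control wells for no effect and mitoxantrone controls for full effect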
# Active calls of the source: *; ? = inconclusive; nt = not tested or not shown; ! = a repeat was not active. Most compounds without a hit are left out; they make up all but 1.8% or so of the library.
SMILES,CFTR F508del cor,EWS-Fli inh,LGR2 antag,PAX8 reporter
CCN1C(=O)S/C(=C/c2ccsc2)C1=O,nt,nt,nt,-21.9
COc1ccc(-c2cc(CCCC(=O)NCc3ccccn3)no2)cc1,-0.4,22.1,-2.9,0.7
Cc1ccc(S(=O)(=O)Nc2ccc3c(c2)C(=O)N([C@@H](C)CO)C[C@@H](C)[C@H](CN(C)C(=O)Nc2ccc(C(F)(F)F)cc2)OCCCC[C@@H](C)O3)cc1,-2.6,11.5,-0.5,39.8
O=C([C@@H]1[C@@H](CO)[C@@H]2Cn3c(cccc3=O)[C@@H]2N1CC1CCCC1)N1CCc2ccccc2C1,nt,1.2,2.9,nt
O=C(Nc1ccccc1)c1cc(C2CCCN(C(=O)C3CC3)C2)on1 (configuration not stated),-1.9,50.2,83.8*,-4.5
O=C(C[C@@H]1C[C@@H]2c3cc(NC(=O)CC4CC4)ccc3O[C@@H]2[C@H](CO)O1)NCc1cccc(F)c1,-2.4,-3.4,24.6,nt
CN1C(=O)c2cc(NC(=O)Cc3cccs3)ccc2OC[C@H]2O[C@H](CC(=O)NCC3CCCCC3)CC[C@@H]21,0.4,-4.3,12.0,0.3
CCOc1cccc(C(=O)Nc2cccc(C(C)=O)c2)c1,nt,nt,-19.8,-104.9
CCc1ccc(NS(=O)(=O)c2cc3c(cc2C)n(C)c(=O)c(=O)n3C)cc1,-0.5,13.7,4.8,22.8
Cc1ccccc1CN1CCc2c(OCC(=O)N3CCCc4ccccc43)cccc2C1=O,nt,nt,-14.3,6.3
Cc1ccc(S(=O)(=O)c2nc(S(=O)(=O)CCO)sc2N2CCOCC2)cc1,-7.9,nt,2.7,8.6
CCOc1ccc(NC(=O)C[n+]2ccc(N(C)C)cc2)cc1,nt,1.2,nt,7.6
CCOc1ccc2nc(C)cc(Nc3cccc([N+](=O)[O-])c3)c2c1,nt,72.0*,nt,-3.0
CN1/C(=C/C=C(C#N)C#N)C(C)(C)c2ccccc21,-15.7,-17.1,nt,-22.0
C[C@@H]1CN([C@@H](C)CO)C(=O)Cc2cc(NC(=O)C3CCCCC3)ccc2O[C@H]1CN(C)Cc1ccc(Cl)c(Cl)c1,2.4,8.7,18.2,94.7*
COc1ccc(CN(C)C[C@@H]2OCCCC[C@H](C)Oc3ccc(NC(=O)Nc4ccc(C(F)(F)F)cc4)cc3C(=O)N([C@H](C)CO)C[C@@H]2C)cc1,-0.4,70.8*,nt,107.8*
CC1=C(C(=O)Nc2ccccc2F)C(c2ccsc2)C2=C(CC(C)(C)CC2=O)N1 (configuration not stated),nt,3.7,7.5,2.2
C[C@@H]1CCCCO[C@@H](CN(C)Cc2ccc(Cl)c(Cl)c2)[C@H](C)CN([C@H](C)CO)C(=O)c2cc(NS(=O)(=O)c3ccc(F)cc3)ccc2O1,-0.3,26.5,16.3,84.5*
COc1ccc(CN(C)C[C@H]2OCCCC[C@@H](C)Oc3ccc(NC(=O)Nc4ccc(C(F)(F)F)cc4)cc3C(=O)N([C@@H](C)CO)C[C@H]2C)cc1,6.0,69.2*,nt,?
N#CCCN(C(=O)COC(=O)c1cc(=O)c2ccccc2o1)c1ccccc1,12.9*,0.7,-11.8,-14.3
COc1cccc(S(=O)(=O)N[C@@H]2CC[C@@H](CC(=O)NCc3ccc(F)cc3)O[C@H]2CO)c1,1.1,-10.6,11.0,17.3
CCCCn1c(N)c(N(CCC(C)C)C(=O)COC(=O)c2ccc([N+](=O)[O-])s2)c(=O)[nH]c1=O,0.6,6.4,5.3,90.6*
O=C(O)c1ccc(NC2=C(Cl)C(=O)c3ccccc3C2=O)cc1,-9.9,?,9.9,82.7*
COc1ccc(N2C[C@@]3(O)CC[C@@H](O)[C@@H](OC)[C@@H]3[C@@]2(C)[C@H](O)CC=C(C)C)cc1,0.4,0.4,-10.1,2.2
O=C(Nc1ccc(C(F)(F)F)cc1)Nc1ccc2c(c1)[C@@H]1C[C@H](CC(=O)N3CCc4ccccc4C3)O[C@H](CO)[C@@H]1O2,-2.3,26.7,12.3,108.8*
SMILES,CFTR F508del cor,EWS-Fli inh,LGR2 antag,PAX8 reporter
CCOC(=O)N1CCN(Cc2nc3cc(NC(=O)CC)ccc3n2C)CC1,-0.3,1.6,-1.7,-1.9
CC(=O)OC[C@]1(OC(C)=O)C[C@@]23CC[C@H]4[C@@](C)(CCC[C@@]4(C)C(=O)O)[C@@H]2CC[C@@H]1C3,0.3,5.9,nt,-12.6
C=C[C@@]1(C)CC(=O)[C@]2(O)[C@@]3(C)[C@@H](O)CCC(C)(C)[C@@H]3[C@H](O)[C@H](OC(C)=O)[C@@]2(C)O1,5.2,6.3,-79.1,-47.3
O=C(CSC1=NNC(c2ccccn2)S1)Nc1ccccc1 (configuration not stated),11.5*,17.3,-17.6,18.0
CCCC#Cc1ccc([C@@H]2[C@H](C#N)N(S(=O)(=O)c3cccc(F)c3)[C@H]2CO)cc1,2.6,20.3,-12.2,83.1*
CC(C)c1ccc(OCCCN2CCC(C(O)(c3ccccc3)c3ccccc3)CC2)cc1,0.2,33.0,102.8*,52.9
O=C1/C(=C/c2ccccc2F)SC(=S)N1CC(=O)N1CCCCC1c1cccnc1 (configuration not stated),-4.6,10.1,12.0,100.1*
N#Cc1ccc(NC(=O)COC(=O)C2CCC2)cc1,0.5,1.1,-8.6,112.9*
COc1cc(NC(C)CCCN)c2ncccc2c1 (configuration not stated),2.1,8.0,nt,65.9*
COc1cccc(C(=O)NCC(c2cccs2)N2CCOCC2)c1 (configuration not stated),-0.8,-15.9,-14.8,-12.0
C[C@@H]1CN([C@H](C)CO)C(=O)c2cc(NS(=O)(=O)c3ccc(Cl)cc3)ccc2O[C@@H](C)CCCCO[C@H]1CN(C)C(=O)Nc1ccc(C(F)(F)F)cc1,-3.6,32.7,3.7,101.6*
Cc1cc([N+](=O)[O-])nn1Cc1ccc(C(=O)N/N=C/c2ccc(O)cc2O)cc1,nt,nt,15.0,62.6*
COc1ccc(-c2cc3nc4n(c(=O)c3s2)CCCCC4)cc1,-0.7,-29.1,11.3,-126.1
Cc1cc2[nH]c3c(c[n+](C)c4ccccc34)c2cc1C,24.2*,82.5*,100.3*,111.0*
N=c1c2c(n(Cc3ccc(Br)cc3)c3c1CCC3)CCCC2,5.8,40.1,-35.4,78.3*
CC(C)C[C@@H](COCc1ccc(C(F)(F)F)cc1)N1CCN(C(=O)c2ccc(C(F)(F)F)cc2)CCC1=O,9.6*,6.1,1.5,18.0
CCCCNC(=O)C1CCCN1C(=O)NC1CCCCC1 (configuration not stated),nt,nt,nt,3.3
COC(=O)c1sccc1Oc1ccc(Cl)cc1N1C(=O)CCC1=O,0.4,-5.2,-11.6,-9.6
CCN(C(=O)CSc1nc2ccccc2c(=O)n1-c1ccccc1F)C1CCS(=O)(=O)C1 (configuration not stated),10.9*,6.6,2.2,7.8
O=C(C[C@@H]1C[C@H]2c3cc(NC(=O)Nc4ccc(C(F)(F)F)cc4)ccc3O[C@H]2[C@H](CO)O1)NCc1ccc2c(c1)OCO2,4.1,3.5,30.2,51.5
CC(C)NC(=O)N(C)C[C@H]1Oc2cc(-c3ccccc3F)ccc2S(=O)(=O)N([C@H](C)CO)C[C@H]1C,-0.2,-1.1,1.1,nt
CC(C)(C)c1ccc(/C=N/NC(=O)c2ccccn2)cc1,-3.5,46.9,86.4*,-5.1

# Assay outcomes (PubChem)
